Experimental data reported in PubChem BioAssay AID493203 (National Center for Advancing Translational Sciences (NCATS), 2011).
Inconclusive results are not listed. The source made the active and inactive calls. The call rests on the fitted dose curve; in most records, active means well fitted activation curve with a large enough effect; inconclusive means small, poorly fitted or top-dose-only effect; inactive means flat fitted curve, though single readings scatter.
Potency means the concentration at half of the fitted maximal effect.

Test: qHTS Assay for NPC1 Promoter Activators: Initial hit validation from the primary screen;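 on activity, positive = activation: reporter driven by the mutant form of the NPC1 promoter; % of control where 0% means no effect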
Conditions: Huh7 NPC1 promoter-luciferase reporter, luminescence, 24 h; series mostly up to 46.1 µM; activity, positive = activation: at the top concentration
Outline: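 Huh7 cells stably carrying NPC1 promoter-luciferase, 1500 cells per well in OP-MEM I with 10% FBS; compounds added after 2 hours and incubated 24 hours at 37C. Luminescence read 10 minutes after Amplite luciferase reagent.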
For `O=C(Nc1ccc(-c2nc3cccnc3s2)cc1)c1ccc(Cl)nc1`, the Potency was 1.25 µM (active). For `Cc1ccc(NC(=O)c2ncc(Cl)c(Cl)c2Cl)cc1C`, the “activity, positive = activation” value was 5.4% (inactive). For `CCN(CC(=O)N(CC(C)C)c1c(N)n(CC(C)C)c(=O)[nH]c1=O)Cc1nc2ccccc2c(=O)[nH]1`, the “activity, positive = activation” value was -0.302% (inactive). In the case of `O=C(NCCc1ccccc1)c1cc2ncc(Br)cn2n1`, the Potency is reported as 14.1 µM (active). With `O=C(C1COc2ccccc2O1)N1CCN(S(=O)(=O)c2ccccc2)CC1` (centres undefined) the “activity, positive = activation” value was -2.48% (inactive). For `Cc1ccc(C(=O)NCc2ccc3c(c2)OCO3)cc1C`, the Potency was 31.5 µM (active). For `COc1cccc(C2Nc3ccccc3NC3=C2C(=O)CC(C)(C)C3)c1` (centres undefined), the “activity, positive = activation” value was 8.81% (inactive). In the case of `Cc1ccc(CNC(=O)Nc2ccc(C)cc2)cc1`, the Potency is reported as 25 µM (active). In the case of `COc1ccccc1CNC(=O)COc1ccc(C)cc1`, the “activity, positive = activation” value is reported as -3.78% (inactive). For `CC(=O)Nc1nnc(SCC(=O)NCCOc2ccccc2)s1`, the “activity, positive = activation” value was 2.05% (inactive). In the case of `COc1ccccc1N(C(=O)c1snc(C(N)=O)c1N)C(C(=O)NC1CCCCC1)c1cccc(OC)c1OC` (centres undefined), the “activity, positive = activation” value is reported as -11.6% (inactive). In the case of `O=C(CCN1C(=O)c2ccccc2C1=O)Nc1ccc(-c2nc3ccccc3s2)cc1`, the Potency is reported as 0.25 µM (active). With `O=C(NCCSCc1c(F)cccc1Cl)c1ccc(CN2CCOCC2)cc1` the “activity, positive = activation” value was -6.4% (inactive). In the case of `COc1ccc(-c2nnc(SCC(=O)/C(C#N)=C(\C)N)o2)cc1`, the Potency is reported as 0.223 µM (active). For `COc1ccc2oc(=O)c(C(=O)NC(C)c3ccccc3)cc2c1` (centres undefined), the “activity, positive = activation” value was 7.72% (inactive). In the case of `COc1ccccc1NC(=S)NCc1ccc(Cl)cc1`, the “activity, positive = activation” value is reported as 1.66% (inactive). With `CC(C)(C)NC(=S)NNC(=O)c1ccc2ncccc2c1` the Potency was 3.53 µM (active). In the case of `CCCOP(=O)(c1ccc(N(C)C)cc1)C(O)c1cccnc1` (centres undefined), the “activity, positive = activation” value is reported as 0.546% (inactive). With `Cc1[nH]n(-c2cccc3ccccc23)c(=O)c1/C=N/c1sc2c(c1C#N)CCC2` the “activity, positive = activation” value was 6.74% (inactive). In the case of `COc1ccc(C)cc1N(C(=O)CNC(=O)c1ccco1)C(C(=O)NC1CCCC1)c1cccnc1` (centres undefined), the “activity, positive = activation” value is reported as -7.29% (inactive). In the case of `O=C(C[N+]1(CC#Cc2ccccc2)CCCCC1)c1ccccc1`, the “activity, positive = activation” value is reported as -0.776% (inactive). In the case of `Cc1ccccc1NC(=O)Cc1nc(COC(=O)CC(C)c2ccccc2)cs1` (centres undefined), the “activity, positive = activation” value is reported as -6.35% (inactive). In the case of `COCCn1c(SCc2ccc(C(=O)OC)o2)nc2cc(Cl)ccc2c1=O`, the “activity, positive = activation” value is reported as -11% (inactive). With `CCOC(=O)C1(Cc2cccc(Cl)c2)CCCN(C(=O)CCSC)C1` (centres undefined) the “activity, positive = activation” value was 10.7% (inactive). For `Nc1ccc(C(=O)Nc2ccccc2N)cc1`, the Potency was 15.8 µM (active). For `CCCC(C)NC(=O)c1ccc(OCc2ccc(Cl)cc2)c(OC)c1` (centres undefined), the “activity, positive = activation” value was 5.79% (inactive). In the case of `O=C(CCCOc1ccc(Cl)cc1)N1CCCCC1`, the Potency is reported as 25 µM (active). With `O=C(c1cc2cc(Br)ccc2[nH]1)N1CCc2ccccc21` the Potency was 12.5 µM (active). In the case of `Cc1nc(-c2ccccn2)sc1C(=O)Nc1ccc(F)cc1F`, the Potency is reported as 15.8 µM (active). For `CCOC(=O)c1cc2sccc2n1CC(=O)N1CCCc2ccccc21`, the “activity, positive = activation” value was -13.7% (inactive). In the case of `CN(C)C(=O)[C@H]1C[C@H]1[C@@H](O)[C@H](CO)NC(=O)[C@H](COCc1ccccc1)NC(=O)OC(C)(C)C`, the “activity, positive = activation” value is reported as -3.05% (inactive). In the case of `Cc1cccc(NC(=O)CSc2nc3ccccc3o2)c1`, the “activity, positive = activation” value is reported as 13.4% (inactive). With `CCOCC(=O)Nc1c(C(=O)Nc2ccc3c(c2)OCCO3)oc2ccccc12` the Potency was 0.888 µM (active). For `Cc1csc(NC(=O)CSc2nnc(-c3ccncc3)o2)n1`, the Potency was 15.8 µM (active).
